According to PubChem BioAssay AID1159580 (chemical genetic matrix, 2015):
Where “and” joins values, the source holds several entries; their conditions need not be identical. Identical values can stand only once. In all, about 5,500 compounds went through this assay and about 2,000 (36%) were called active. Inconclusive results (about 18%) are left out. Rule as the data show it: active = normalized growth mostly below about 0.91 (no sharp cut-off); inconclusive = no clear call, values can overlap the other calls; inactive = mostly above about 0.92. The list shows a part of the results.

Experiment: chemical genetic growth profiling, strain panel (AID 1159580);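 also: tested at 20 µM; growth read once vehicle control cultures reached saturation at 30 °C; 1 = growth at the plate median or of vehicle wells; lower values mean less growth of the strain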
Details: S. cerevisiae deletion strains, growth OD

Measured: normalized growth

Clc1ccc(CSC(Cn2ccnc2)c2ccc(Cl)cc2Cl)cc1 (stereo not given)
active: locus YAL021C, strain ccr4, hits give low values 0.067 | locus YAL026C, strain drs2, hits give low values 0.0648 | locus YAL030W, strain snc1, hits give low values 0.0596 | locus YBL061C, strain skt5, hits give low values 0.062 | locus YBR009C, strain hhf1, hits give low values 0.0601 | locus YBR021W, strain FUR4, hits give low values 0.0857 | locus YBR023C, strain chs3, hits give low values 0.0649 | locus YBR171W, strain sec66, hits give low values 0.076 | locus YBR229C, strain ROT2, hits give low values 0.0457 | locus YBR231C, strain swc5, hits give low values 0.064 | locus YBR279W, strain paf1, hits give low values 0.064 | locus YCL011C, strain gbp2, hits give low values 0.0611 | locus YCL016C, strain dcc1, hits give low values 0.0681 | locus YCL029C, strain bik1, hits give low values 0.0583 | locus YCL069W, strain vba3, hits give low values 0.0628 | locus YCR088W, strain abp1, hits give low values 0.0629 | locus YDL005C, strain med2, hits give low values 0.0743 | locus YDL035C, strain GPR1, hits give low values 0.0497 | locus YDL040C, strain nat1, hits give low values 0.059 | locus YDL074C, strain BRE1, hits give low values 0.0766 | locus YDL101C, strain DUN1, hits give low values 0.0543 | locus YDL134C, strain PPH21, hits give low values 0.048 | locus YDL185W, strain tfp1, hits give low values 0.0566 | locus YDL192W, strain arf1, hits give low values 0.0601 | locus YDR001C, strain nth1, hits give low values 0.0613 | locus YDR069C, strain doa4, hits give low values 0.0624 | locus YDR101C, strain arx1, hits give low values 0.0606 | locus YDR137W, strain rgp1, hits give low values 0.102 | locus YDR150W, strain NUM1, hits give low values 0.0543 | locus YDR159W, strain sac3, hits give low values 0.0874 | locus YDR162C, strain NBP2, hits give low values 0.0476 | locus YDR195W, strain ref2 0.129 | locus YDR297W, strain sur2, hits give low values 0.0568 | locus YDR318W, strain mcm21, hits give low values 0.0592 | locus YDR334W, strain swr1, hits give low values 0.0638 | locus YDR335W, strain msn5, hits give low values 0.0624 | locus YDR388W, hits give low values 0.0553 | locus YDR392W, strain spt3, hits give low values 0.0838 | locus YDR502C, strain sam2, hits give low values 0.0567 | locus YEL003W, strain gim4, hits give low values 0.054 | locus YEL037C, strain rad23, hits give low values 0.0579 | locus YEL061C, strain CIN8 (second series), hits give low values 0.0613 | locus YEL061C, strain CIN8, hits give low values 0.0475 | locus YER015W, strain faa2, hits give low values 0.0623 | locus YER016W, strain bim1, hits give low values 0.061 | locus YER110C, hits give low values 0.0729 | locus YER111C, strain swi4, hits give low values 0.0739 | locus YER155C, strain BEM2 (second series), hits give low values 0.0999 | locus YER155C, strain BEM2, hits give low values 0.0594 | locus YER167W, strain BCK2, hits give low values 0.0492 | locus YFR010W, strain ubp6, hits give low values 0.0712 | locus YGL078C, strain dbp3, hits give low values 0.0667 | locus YGL086W, strain mad1, hits give low values 0.0535 | locus YGL167C, strain pmr1, hits give low values 0.0756 | locus YGL173C, strain kem1, hits give low values 0.0697 | locus YGL227W, strain vid30, hits give low values 0.065 | locus YGL240W, strain doc1, hits give low values 0.0922 | locus YGL248W, strain PDE1, hits give low values 0.0451 | locus YGL253W, strain hxk2, hits give low values 0.0562 | locus YGR078C, strain PAC10, hits give low values 0.0475 | locus YGR135W, strain pre9, hits give low values 0.0572 | locus YGR229C, strain SMI1, hits give low values 0.0582 | locus YGR252W, strain gcn5, hits give low values 0.112 | locus YHR013C, strain ard1, hits give low values 0.101 | locus YHR027C, strain rpn1, hits give low values 0.0633 | locus YHR030C, strain SLT2, hits give low values 0.0493 and 0.0968 | locus YHR079C, strain IRE1 (second series), hits give low values 0.0556 | locus YHR079C, strain IRE1, hits give low values 0.104 | locus YHR094C, strain hxt1, hits give low values 0.0572 | locus YHR129C, strain ARP1, hits give low values 0.0541 | locus YHR142W, strain chs7, hits give low values 0.0779 | locus YHR200W, strain rpn10, hits give low values 0.0594 | locus YIL066C, strain RNR3, hits give low values 0.047 | locus YIL073C, strain SPO22, hits give low values 0.109 | locus YIL125W, strain kgd1, hits give low values 0.0629 | locus YIR030C, strain dcg1, hits give low values 0.0572 | locus YJL092W, strain hpr5, hits give low values 0.0607 | locus YJL095W, strain BCK1 (second series), hits give low values 0.0571 | locus YJL095W, strain BCK1, hits give low values 0.0582 and 0.0962 | locus YJL115W, strain asf1, hits give low values 0.0715 | locus YJL129C, strain trk1, hits give low values 0.0907 | locus YJL134W, strain LCB3, hits give low values 0.0474 | locus YJL154C, strain vps35, hits give low values 0.0605 | locus YJL164C, strain tpk1, hits give low values 0.0651 | locus YJL166W, strain qcr8, hits give low values 0.0602 | locus YJL168C, strain set2, hits give low values 0.0557 | locus YJL187C, strain SWE1 (second series), hits give low values 0.0452 | locus YJL187C, strain SWE1, hits give low values 0.0595 | locus YJR043C, strain POL32, hits give low values 0.0608 | locus YJR066W, strain TOR1, hits give low values 0.00124
